This test deals with HL-60(TB) leukemia. The test is described as follows: NCI-60 one-dose screen, 48 h (100 = growth as untreated, 0 = no growth, -100 = all killed). To be noted: 10 µM unless noted.

Each structure is given as a SMILES string. The panel holds about 83,000 compounds, 20% with a hit somewhere; the sample as a whole holds those more often.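 The endpoint reported here, percent growth, reads 100 for growth as untreated, 0 for no net growth and -100 for all cells dead.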 Unmarked numbers belong to inactive results. The source made the active and inactive calls. Rule for the calls: active = growth percent below 10; inactive = the rest.

Growth data for 83 molecules are collected here from PubChem BioAssay (NCI).

For `CN(C)CCCNc1nn2c(=O)c3ccccc3nc2c2ccccc12`, the growth was 26.9%.
For `CC1CCCCN1CCCNC(=O)c1ccc2c(c1)sc1nc(-c3ccc(F)cc3)cn12` (stereo not drawn) the value was 74.1%; for `O=C1CN(c2ccccc2)C(=O)C1C(=O)Nc1ccc(Cl)c(Cl)c1` (stereo not drawn), 7.75% [100 µM] (active); for `COc1ccc(N/N=C/c2cn(-c3ccc(C(=O)O)cc3)nc2-c2cc3ccccc3oc2=O)cc1`, 8.19% (active).
For `O=C(CSc1nccc(Nc2cccc3ccccc23)n1)c1ccc(Cl)cc1`, the growth was 99.2%.
Consider `CCOC(=O)c1ccc(NCCC(=O)O)cc1`, for which the growth was 96.4%.
For `C=C1C(=O)O[C@H]2[C@H]1CC/C(COC(=O)CCCCCC(=O)OC/C1=C/CC[C@@]3(C)O[C@H]3[C@H]3OC(=O)C(=C)[C@@H]3CC1)=C\CC[C@@]1(C)O[C@@H]21`, the growth was -30% (active).
Consider `Clc1nn2c(Cn3cnc4c(NCc5ccccc5)ncnc43)nnc2c2ccccc12`, for which the growth is 23%.
As for `NS(=O)(=O)Oc1ccc(NC(=O)C23CC4CC(CC(C4)C2)C3)cc1Cl`, the figure is 100%; as for `COc1cc(/C=C/C(=O)c2ccccc2O)ccc1OCCCOc1cc2c(cc1OC)C(=O)N1CCC[C@H]1C=N2`, -27.4% (active).
As for `COC1=C(OC)C(=O)C(OC)=C(OC)C1=O`, the figure is 102%; as for `Cc1[nH]c(C(=O)Nc2ccc(C(=O)NCCN)cc2OC(C)C)c(Cl)c1Cl`, -21.3% (active).
In the case of `CCN(CC)CC(O)CNc1ccnc2cc(Cl)c(Cl)cc12` (stereo not drawn), the growth is 92.2%.
For `O=c1[nH]c(NCc2nnnn2-c2ccc(Br)cc2)nc2sc3c(c12)CCCC3` the value was 103%; for `O=C(c1ccc(OCCN2CCCCC2)cc1)c1c(-c2ccc(O)cc2)sc2cc(O)ccc12`, 76.8%; for `CSc1nc(-c2ccc(F)cc2)c(C#N)c(N2CCOCC2)n1`, 79.6%.
For `COc1cc(NC(=O)CCSc2nc3ccc(C)cc3c(=O)n2Cc2ccccc2)cc(OC)c1OC` the value was 116%.
For the molecule `S=C(SSC(=S)N1CCOCC1)N1CCOCC1`, the growth is 98%.
As to `CC1(C)CC[C@]23CC[C@]4(C)[C@H](CC[C@@H]5[C@@]6(C)C/C(=C/c7ccncc7)C(=O)C(C)(C)[C@@H]6CC[C@]54C)[C@H]2[C@H]1OC3=O`, the growth is 43% [100 µM].
In the case of `CCCN1C(=O)N(CCC)C2C1NC(=S)N2/N=C/C=C/c1ccccc1OC` (stereo not drawn), the growth is -42.1% (active).
With `CCCCCCCCCCCCCC(=O)C(C)N` (stereo not drawn), the growth is 14.6%.
For `CCC/C=C(/C(C)=O)C(=O)OCC` the value was 93.2%; for `COc1cccc(/C=N/NC(=O)c2ccccc2N2CCCC2)c1O`, 4.58% (active); for `N#Cc1nc(C#N)c(Sc2ccccc2)c(Sc2ccccc2)c1Sc1ccccc1`, -37.2% (active).
With `COc1ccc(C(=O)/C=C/c2cc3c(c(OC)c2)OCC(=O)N3)cc1`, the growth was 6.81% (active).
Regarding `CSc1[nH]c(=O)ncc1F`, the growth is 106%.
Regarding `Cc1ccc2c(/C=C/C(=O)c3cc(CN4CCOCC4)c(O)c4nc(C)ccc34)cc(CN3CCOCC3)c(O)c2n1`, the growth was -25.2% (active).
`C#CC#CC#CC#CC#CC#CC#CC#CC[C@@H]1OC[C@H](COC(=O)O[C@@H](C(=O)O[C@H]2C[C@@]3(O)[C@@H](OC(=O)c4ccccc4)[C@@H]4[C@]5(OC(C)=O)CO[C@@H]5C[C@H](O)[C@@]4(C)C(=O)[C@H](OC(C)=O)C(=C2C)C3(C)C)[C@@H](NC(=O)c2ccccc2)c2ccccc2)O1`: the growth is 6.04% (active).
Consider `O=C1C(=O)c2cccnc2-c2ncccc21`, for which the growth was -21% (active).
As for `O=S(=O)(Oc1ccc(-c2ccc3sccc3c2)cc1)c1ccccc1`, the figure is 99.6%; as for `O=C(c1cccs1)c1ccccc1Cc1ccccc1`, 98.8%.
For `Cn1ccc(=Nc2ccc(NC(=O)c3ccc(N=c4ccn(C)c5ccc([N+](=O)[O-])cc45)cc3)cc2)cc1` the value was 76.7%; for `O=c1oc2ccc(Cl)cc2c(=O)n1-c1ccc(I)cc1F`, -46.3% (active); for `CCCCCCCCCCCC[S+](C)CC(=O)[O-]` (stereo not drawn), 20.3%.
For `CC(=O)N1CCN(CCNC(=O)n2cc(-c3ccncc3)c(-c3cc(O)cc(Cl)c3)n2)CC1` the value was 59.9%; for `CCCCNc1nc(NC(C)(C)C)nc(NC(C)(C)C)n1`, 36.6%; for `C/C(=N\NC(=O)c1ccccc1N)c1ccccc1O`, 40.8%.
With `O=C(O)/C=C\C(=O)N1C/C(=C\c2ccccc2Cl)C(=O)/C(=C/c2ccccc2Cl)C1`, the growth was -3.51% (active).
As for `COc1ccc(-c2nc([C@@H](C)Sc3nc(N)cc(N)n3)c(C)s2)cc1OCCN1CCOCC1`, the figure is 105%; as for `COc1ccc(NNS(=O)(=O)O)cc1`, 103%; as for `COc1cc(-c2ccc(-c3ccc(C(=N)N)s3)s2)cc(OC)c1OC`, -56.6% (active).
As for `O=C1/C(=C/c2ccccc2[N+](=O)[O-])COc2ccc(O)c(O)c21`, the figure is -29.2% (active); as for `CCNCCNc1cc(-c2cccc(C(F)(F)F)c2)c(C#N)c2nc3ccccc3n12`, -58.7% (active); as for `O=C(NC(Cc1nnc2n(Cc3ccccc3)c(=O)c3c4c(sc3n12)CCCC4)c1ccccc1)c1ccccc1` (stereo not drawn), -70.3% (active).
For `OCCn1cccn1` the value was 99.2%; for `CCN(CC)c1ccc(C(=O)c2ccc(N(CC)CC)cc2)cc1`, 9.59% (active).
`Clc1ccc(-c2noc(/C=C\c3ccccc3)n2)cc1`: the growth is 94%.
As for `COc1ccc2cc(-c3cnc4nonc4n3)ccc2c1`, the figure is -12% (active); as for `O=S(=O)(Nc1cc(Sc2cccc3cccnc23)c(O)c2ccccc12)c1ccccc1`, -21% (active); as for `CC(C)(C)C(=O)OCOP(=O)(OCOC(=O)C(C)(C)C)C1CCCN(OC(=O)c2ccccc2)C1=O` (stereo not drawn), 35.1%.
For `Cc1[nH]c2ccc(F)cc2c1CCNC(=O)C1CCN(C(=O)c2ccc(-c3ccccc3)cc2)CC1` the value was 55.3%; for `COC(=O)CNC(=O)[C@]12CCC(C)(C)C[C@H]1C1=CC[C@@H]3[C@@]4(C)Cc5c([nH]c6ccccc56)C(C)(C)[C@@H]4CC[C@@]3(C)[C@]1(C)CC2`, 76.9%.
For `CC1COCC(C)N1C1=C(Cl)C(=O)c2ccccc2C1=O` (stereo not drawn) the value was -19.5% (active); for `COc1ccc(-c2cn(Cc3ccc4c(Br)cc(Br)c(O)c4n3)nn2)cc1`, 48.6%.
Regarding `O=c1c2cc(F)ccc2sc2c(N3CCNCC3)nc3ccc(F)cc3c12`, the growth was 3.71% (active).
For `Cn1cc(-c2nonc2-c2c[nH]c3ccc(F)cc23)c2cccnc21` the value was 91.7%.
`O=C(O)Cn1ccc2ccccc21`: the growth was 104%.
As for `COc1ccc(C(=O)C2C(C#N)C(C#N)C3C=Cc4ccccc4N32)cc1` (stereo not drawn), the figure is -7.91% (active); as for `Oc1cccc2ccc(N/N=C/c3cc(CN4CCCCC4)c(O)c4ncccc34)nc12`, -12.1% (active); as for `COc1ccc(-c2cc(-c3nnc(SCC(=O)Nc4ccc(/C(C)=N\O)cc4)o3)c3ccccc3n2)cc1`, 104%.
Take `C#C[C@]1(O)CC[C@H]2[C@@H]3CC=C4c5sc(Nc6cc(F)ccc6F)nc5CC[C@]4(C)[C@H]3CC[C@@]21C`: the growth was -1.19% (active).
Turning to `N#Cc1c(N2CCOCC2)nc2sc3cc(Cl)ccc3n2c1=N`, the growth was 107%.
As for `Nc1ccc(/C=N/Nc2ccnc3c(O)cccc23)c2cccnc12`, the figure is 17.9%; as for `Cc1onc2c(-c3ccccc3)n[nH]c(=O)c12`, 90.2%; as for `Cc1cc(O)cc(O)c1N=NC1=NCCS1`, 105%.
For `Brc1ccc(-c2[nH]ncc2-c2c[nH]c3ccccc23)cc1` the value was 80.7%; for `O=C(CCCSc1nc(-c2ccccc2)cc(-c2ccc(Cl)cc2)n1)NO`, -15.8% (active); for `COc1ccc(/C=C2\c3cc(OC)c(OC)c(OC)c3CC[C@@H]2O)cc1F`, -22.4% (active).
As for `COc1cnc2c(c1)C(=O)c1c-2n(CCCBr)c(=O)c2cc([N+](=O)[O-])ccc12`, the figure is 5.74% (active); as for `C#CC(F)(F)[C@]1(O)CC[C@H]2[C@@H]3CCC4=CC(=O)CCC4=C3[C@@H](c3ccc(C(C)=O)cc3)C[C@@]21C`, -62.6% (active).
For the molecule `O=C(Nc1ccc(Cl)c(Cl)c1)O/N=C\c1c(Cl)ccc([N+](=O)[O-])c1Cl`, the growth is -61.4% (active).
For `COc1ccc(/C=C2\CS(=O)(=O)C/C(=C\c3ccc(OC)cc3)C2=O)cc1` the value was -29.8% (active).
For `O=C(Nc1nc2ccccc2s1)c1cc(-c2ccc(F)cc2)n2nc(-c3ccccc3)cc2n1` the value was 107%; for `N#C/C(=N\Nc1ccccc1)C(=O)Nc1cc(-c2ccccc2)nn1-c1ccccc1`, 35.4%; for `CN(C)CCN1C(=O)c2cccc3c(-c4ccc(-c5nc6c7ccccc7c7ccccc7c6[nH]5)cc4)ccc(c23)C1=O`, 90.7%.
For `O=[N+]([O-])c1ccc(Oc2ccc(-c3ccccc3)cc2)cc1` the value was 78.7%; for `CCOC(=O)C1=C(C)N=C2SC=C(c3ccccc3)N2[C@H]1c1cn[nH]c1-c1ccc(Cl)cc1`, 1.71% (active); for `S=c1[nH]nc2sc3ccccc3n12`, 107%.
With `COc1ccc(Oc2[nH]n(C3=Nc4ccccc4Sc4ccccc43)c(=O)c2C#N)cc1`, the growth was 112%.
As for `CCOP(=O)(OCC)C1CP(=O)(c2ccccc2)CC(C)=C1Cl` (stereo not drawn), the figure is 92.1%.
For `Cn1cc(-c2ncnc3ccc(-c4cnc(Cl)c(NS(C)(=O)=O)c4)cc23)c2ccccc21` the value was 17.9%.
On to `COC(=O)C1=CCC(n2cnc3c(N)ncnc32)O1` (stereo not drawn), for which the growth is 94%.
As for `COC(=O)[C@]12CC[C@@H](C)[C@H](C)[C@@H]1C1=CC[C@@H]3[C@@]4(C)C[C@@H](OC(=O)c5ccco5)[C@H](O)[C@@](C)(CO)[C@@H]4[C@H](O)C[C@@]3(C)[C@]1(C)CC2`, the figure is -79.6% (active).
